Compounds without any hit were thinned out: in the full panel of roughly 83,000, 20% have a hit.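 Growth was measured after 48 h exposure to one concentration of compound in 96-well plates. Values under 10 count as active.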 Calls of active or inactive are those of the source.
These compounds were tested on HL-60(TB) leukemia (assay: NCI-60 one-dose screen, 48 h (100 = growth as untreated, 0 = no growth, -100 = all killed)). Conditions: 10 µM unless noted.

| SMILES | growth |
| --- | --- |
| Cc1cccc(/C=C/C(=O)Nc2ncc(Cc3cccc(C)c3)s2)c1 | 0.463% (active) |
| Fc1ccc2nc(-c3cnn4cccnc34)sc2c1 | 96.7% (inactive) |
| Nc1ncc(-c2ccc3ncnc(N4CCc5cc(F)c(Cl)cc54)c3c2)cc1CO | -23.4% (active) |
| C/C(=N\NC(=S)Nc1ccc(Br)cc1)c1cc2ccccc2oc1=O | 1.53% (active) |
| Cn1ccnc1C(=O)/C=C/c1ccc(CNC(=O)c2ccc(S(F)(F)(F)(F)F)cc2)cc1 | -4.98% (active) |
| CC(=O)Nc1cc(N2CCOCC2)c2nc(NC(=O)c3[nH]c(C)c(Cl)c3Cl)sc2c1 | 82.9% (inactive) |
| CCOC(=O)c1c(Nc2ccccc2)nn2c(N)c(C#N)c(-c3ccc(F)cc3)nc12 | 72.6% (inactive) |
| Cc1ccc(NC(=O)c2ccc(CN3CCN(C)CC3)cc2)cc1Oc1ccc(-c2[nH]nc3ncnc(N)c23)cc1 | 126% (inactive) |
| COC(=O)CCCNCCCn1ccc2cc(NCc3cccc(-c4ccccc4)c3C)ccc21 | 16.7% (inactive) |
| CNC(=O)c1cc(N2CCc3cc(NC(=O)Nc4ccc(N5CCN(C)CC5)c(C(F)(F)F)c4)ccc32)ccn1 | 79% (inactive) |
| CCCn1cnc2c(c1=N)C(c1ccc(Cl)cc1)c1sc3c(C)cccc3c1O2 (stereo not drawn) | -20% (active) |
| CN1CCN(Cc2ccc(NC(=O)c3cncc(C#Cc4cnc5ccc(O[C@H]6CCOC6)nn45)c3)cc2C(F)(F)F)CC1 | -41.2% (active) |
| O=C(CCn1c[n+](CC(=O)c2ccc(F)cc2)c2ccccc21)Nc1cccc2cccnc12 | 36.7% (inactive) |
